Compound activity as filed in PubChem.
PLK1 PBD block: qHTS for Inhibitors of PLK1-PDB (polo-like kinase 1 - polo-box domain): Primary Screen; Serine/threonine-protein kinase PLK1 (Homo sapiens), P53350; 360,000 tested, 2.8% active; Potency, µM, without a hit: max response, negative = inhibition, actives largely listed as inhibitors; Plk1 PBD binding of FITC phosphopeptide, fluorescence polarization; note: series mostly up to about 57 µM; nearly all actives have a fitted effect of over 65% in size
Target sequence (P53350 whole entry, looked up, the tested form may be a part): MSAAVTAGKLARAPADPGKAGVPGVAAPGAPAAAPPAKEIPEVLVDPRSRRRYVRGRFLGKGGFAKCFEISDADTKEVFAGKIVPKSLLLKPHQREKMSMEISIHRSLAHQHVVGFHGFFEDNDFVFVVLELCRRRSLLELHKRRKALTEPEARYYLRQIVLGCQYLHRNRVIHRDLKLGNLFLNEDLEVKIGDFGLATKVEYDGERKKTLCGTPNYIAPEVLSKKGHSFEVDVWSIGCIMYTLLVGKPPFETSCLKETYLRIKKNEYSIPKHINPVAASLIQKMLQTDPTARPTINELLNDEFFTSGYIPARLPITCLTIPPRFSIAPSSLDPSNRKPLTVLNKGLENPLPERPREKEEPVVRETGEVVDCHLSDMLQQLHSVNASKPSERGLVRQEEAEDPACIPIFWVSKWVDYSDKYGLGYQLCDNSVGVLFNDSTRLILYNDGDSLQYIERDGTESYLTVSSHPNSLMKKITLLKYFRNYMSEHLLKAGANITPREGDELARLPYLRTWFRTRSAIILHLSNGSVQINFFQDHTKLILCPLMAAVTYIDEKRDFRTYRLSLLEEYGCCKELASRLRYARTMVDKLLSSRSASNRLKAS
Tau fibril FP: qHTS for Inhibitors of Tau Fibril Formation, Fluorescence Polarization | AID 1468, 2008 | 280,000 tested, 0.39% active | Microtubule-associated protein tau (Homo sapiens), P10636 | Potency, µM (series often up to 57.7 µM), for the others: at the top dose activity, negative = inhibition, most hits filed as inhibitors | K18 P301L tau heparin fibrillization, Alexa594 FP, 6 h; note: nearly all actives have a fitted effect of over 55% in size
Target sequence (P10636 561-689 P618L limits assumed): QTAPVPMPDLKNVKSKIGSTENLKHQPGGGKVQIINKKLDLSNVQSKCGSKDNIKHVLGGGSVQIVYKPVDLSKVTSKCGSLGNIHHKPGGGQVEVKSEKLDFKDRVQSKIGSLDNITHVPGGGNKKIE
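Quantitative HTS format: compounds meet 15 uM recombinant K18 P301L tau and Alexa 594-tau tracer in 100 mM sodium acetate pH 7; 20 uM heparin triggers fibrillization at 37 C over 6 hr; FP gives the signal.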
Tau fluor counter: Counterscreen qHTS for Inhibitors of Tau Fibril Formation, Fluorescence Polarization | tau K18 P301L Alexa594 fluorescence, heparin fibrillization | 280,000 tested, 0.93% active | AID 1463, 2008 | Potency, µM (top dose mostly 57.7 µM), for the others: top-dose activity change, negative = decrease; note: nearly all actives have a fitted effect of over 55% in size
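Human tau K18 P301L (15 uM unlabeled, 0.24 uM Alexa 594-labeled) in 100 mM sodium acetate pH 7 with 20 uM heparin, 6 hr at 37 C. ThT 30 uM added, 1 hr ambient; Alexa 594 FP and total fluorescence read at 555/632 nm.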
VDR inh: Inhibitors of the vitamin D receptor (VDR): qHTS | 400,000 tested, 0.93% active | Potency, µM, for inactives: max response, negative = inhibition, usual class: inhibitors | AID 504847, 2011 | Vitamin D3 receptor (Homo sapiens), P11473 | VDR-SRC2-3 peptide fluorescence polarization, 2 h
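Signal is fluorescence polarization, reporting how far test compounds block the interaction of VDR with the SRC2-3 coregulator peptide after a 2 h room-temperature incubation.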
Sfp inh: qHTS Assay for Inhibitors of Bacillus subtilis Sfp phosphopantetheinyl transferase (PPTase); Potency, µM, for the others: largest response in the series, negative = inhibition, usual class: inhibitors; 310,000 tested, 3.5% active; AID 1490, 2009; 4'-phosphopantetheinyl transferase ffp (Bacillus subtilis), Q9F4F7; Biochemical Sfp PPTase activity, qHTS;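 note: the enzyme is Sfp with the accession as filed and its product quenches rhodamine fluorescence; 0% = enzyme reaction without inhibitor and -100% = no enzyme wells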
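After 15 min at room temperature with compound, 15 nM Sfp received 5 uM rhodamine-CoA plus 12.5 uM BHQ-2-ybbR (50 mM Hepes pH 7.6, 10 mM MgCl2). Rate came from the fluorescence difference over 30 min, ex 525/em 598 nm.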
Tau ThT inhib: qHTS for Inhibitors of Tau Fibril Formation, Thioflavin T Binding | Potency, µM (series often up to 57.4 µM), without a hit: at the top dose activity, negative = inhibition, hits mostly inhibitors | 270,000 tested, 2.1% active | recombinant tau K18 P301L (four-repeat tau fragment), heparin-induced fibrillization, ThT fluorescence | Microtubule-associated protein tau (Homo sapiens), P10636 | AID 1460, 2008; note: nearly all actives have a fitted effect of over 55% in size
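Tau K18 P301L fragment (15 uM unlabeled plus 0.24 uM Alexa 594-labeled) in 100 mM sodium acetate pH 7 with compound, fibrillization induced by 20 uM heparin for 6 hr at 37 C. Thioflavin T (30 uM) added, fluorescence read after 1 hr (ex 450, em 510 nm).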
The depositor's hits bear a star; ? = inconclusive; / = no result shown; ! = a repeat was not active; [ ] = another dose, or the depositor's remark. The list is not random: actives were taken first. Their share in the collection is about 6%. Calls come from the whole dose curve; as a rule, active = well fitted curve in the direction sought with a large enough effect; inconclusive = small, poorly fitted or top-dose-only effect, or another doubt; inactive = no such curve, though single readings can be large; an effect the other way counts as inactive or inconclusive. Unless noted, % is set by controls: 0 for no effect and ±100 for the full control effect; potency is the fitted concentration of half-maximal effect.

SMILES | PLK1 PBD block | Tau fibril FP | Tau fluor counter | VDR inh | Sfp inh | Tau ThT inhib
c1ccc2c(c1)CCN(c1ncnc3c1[nH]c1ccccc13)C2 | -9% | ? | ? | 14% | -9% | ?
CC(C)(C)C(=O)N1CCC2CC1c1cc(Cl)ccc12 (stereo not given) | -3% | / | / | -21% | / | /
COc1ccc(Br)cc1CNC(=O)c1cc(=O)[nH]c2ccc(S(=O)(=O)N3CCCCC3C)cc12 (stereo not given) | / | ? | ? | 19% | / | 5%
ON/C=N/C(=S)Nc1ncc(C(F)(F)F)cc1Cl | -5% | 0% | 4% | -4% | -2% | 2%
O=C(/C=C/c1cccnc1)c1ccccc1O | -21% | 5% | 3% | ? | 45µM* | -15%
CC(=O)Nc1ccc(-c2csc(NC(C)c3ccccc3)n2)cc1 (stereo not given) | -8% | 11% | ? | -16% | 50µM* | ?
CCOc1ccc(N2CC(NC(=O)c3ccc(S(=O)(=O)N4CCOCC4)cc3)CC2=O)cc1 (stereo not given) | / | -3% | 3% | 0% | / | 7%
Cc1nn(Cc2ccccc2)c2c1C(c1ccncc1)C(C#N)=C(N)O2 (stereo not given) | -29% | ? | -20% | -17% | -13% | ?
Cc1ccc2nc(C)cc(N3CCOCC3)c2c1 | -4% | 0% | 0% | 5% | -11% | 5%
Cc1ccc(-c2ccc(/C=C3\SC(N4CCOCC4)=NC3=O)o2)cc1 | -20% | -5% | ? | -2% | 40µM* | 13µM*
CCSc1nc(O)cc(=O)[nH]1 | 0% | -3% | 2% | -6% | 19% | -3%
COc1ccc(CCNc2ncnc3c2nnn3C)cc1OC | / | -1% | 7% | 15% | / | 1%
CCCOc1ccc(/C=C/C(=O)Nc2sc(C)c(C)c2C(=O)OCC)cc1OC | / | ? | -20% | 16µM* | / | 28µM*
Cc1ccc(CN(C)C(=O)CCc2nc3sc4c(c3c(=O)[nH]2)CCCC4)o1 | -22% | / | / | ? | 50µM* | /
O=C(O)Cc1cc2ccccc2nc1C(=O)O | / | 2% | -10% | 5% | 79µM* | -13%
CCc1ccc(NS(=O)(=O)c2ccc3[nH]cc(C(=O)NCc4ccc(C)cc4)c(=O)c3c2)cc1 | / | 3.5µM* | ? | -9% | / | 10%
COc1cccc(-c2ccc3c(N)c(C(=O)NC4CC4)sc3n2)c1 | -1% | 13% | 16µM*[quencher] | 4% | 6% | ?
CN(C)c1ccc(Nc2ccc([N+](=O)[O-])cn2)cc1 | -24% | / | / | 2% | -1% | /
Cc1ccc(-c2noc(CNS(=O)(=O)c3ccccc3)n2)cc1 | -4% | / | / | 11% | 4% | /
CCOc1cc(C2NC(=O)c3c(sc4c3CCN(C)C4)N2)ccc1OC(=O)c1ccc(Br)cc1 (stereo not given) | / | -9% | -9% | -15% | / | ?
S=c1nc[nH]c2c1ncn2-c1ccccc1 | -8% | / | / | 3% | / | /
CCN(CC)S(=O)(=O)c1ccc(N2CCOCC2)c(NC(=O)COc2ccc(Cl)cc2)c1 | -5% | 14% | -9% | 19% | 9% | -3%
CCn1nc(C)c(CNC(=O)c2cc(COc3cncc(Cl)c3)on2)c1C | 24µM* | / | / | ? | 6% | /
N#CC1=C(N)OC2=C(CCC/C2=C/c2ccoc2)C1c1ccoc1 (stereo not given) | / | ? | -21% | / | 40µM* | 28µM*
CCc1ccc(CCC(=O)Nc2sc3c(c2C#N)CCCC3)o1 | -22% | -2% | -7% | -12% | -47% | ?
SMILES | PLK1 PBD block | Tau fibril FP | Tau fluor counter | VDR inh | Sfp inh | Tau ThT inhib
Cc1sc2nc(SCC(=O)Nc3c(C)n(C)n(-c4ccccc4)c3=O)n(C)c(=O)c2c1C | -15% | -8% | -5% | 9% | 50µM* | ?
COc1ccc(NC(=O)N2CC3(CCN(C(=O)c4ccco4)CC3)C2)cc1 | / | / | / | -17% | 4% | /
O=c1cnnc(N/N=C/c2c[nH]c3ccccc23)[nH]1 | -2% | 1% | -19% | 19% | ? | ?
COc1ccc(N2C3=C(CC4=C2CC(C)(C)CC4=O)C(=O)CC(C)(C)C3)cc1 | 8.4µM* | ? | -22% | -89% | 18µM* | 20µM*
OCCN1CCN(C(=S)c2ccc(Cl)cc2)CC1 | 6.7µM* | -10% | -3% | ? | -78% | -5%
C/C(CCc1ccc2c(c1)OCO2)=N\N=C(/N)SC1CC(=O)N(c2ccccc2F)C1=O (stereo not given) | -5% | 3% | -7% | 1% | 79µM* | -5%
CCN(CC)CCCN1C=C2C(=O)C(C)(OC(=O)CCc3ccccc3)C(=O)C=C2C=C1c1ccc(C#N)cc1 (stereo not given) | -22% | ? | ? | -16% | 4% | 13µM*!
COc1cc(/C=C2\SC(=Nc3ccccc3OC)NC2=O)ccc1O | 21% | / | / | 1% | 9% | /
O=C1Nc2cc(C(=O)N3CCN(c4ccccc4F)CC3)ccc2NC1CSCc1ccccc1F (stereo not given) | / | / | / | / | 56µM* | /
Cc1ccc2c(NC(=S)NC(=O)c3ccccc3)cccc2n1 | ? | / | / | -6% | 56µM* | /
CC(=O)OCC=C1CCC2C3CC(C)C4=CC(=O)CCC4(C)C3C(O)CC12C (stereo not given) | -19% | / | / | -18% | / | /
O=C(OCC(=O)N1CCCc2ccccc21)c1cncc(Br)c1 | 1% | 6% | -13% | 8% | 71µM* | ?
CCCCC[C@@H](/C=C/C1C(=O)C=C[C@H]1C/C=C\CCCC(=O)O)OC(C)=O (stereo not given in full) | ? | / | / | 79µM* | / | /
CCn1cc(C(=O)NC(=S)Nc2ccccc2[N+](=O)[O-])cn1 | ? | / | / | -19% | 79µM* | /
CCC1=C(c2ccc(OC)cc2)CCC(C(=O)O)C1C (stereo not given) | 0% | / | / | -1% | / | /
COc1ccc(-c2c(=O)n(OCc3nc4ccccc4[nH]3)c3ccccc3[n+]2[O-])cc1 | -4% | -12% | -1% | -3% | -23% | -8%
CO[C@@H]1COC(=O)[C@@H](CCSC)NC(=O)C/C=C\[C@@H](C)COC(=O)CCC[C@H]1C | / | -3%[11.6 µM] | 0%[11.6 µM] | / | 0% | -3%[11.5 µM]
Cc1cc(C)c(O)c(-c2cc(C(=O)Nc3ccc(S(=O)(=O)N4CCOCC4)cc3)[nH]n2)c1 | -6% | ? | 14µM*[quencher] | 28% | 19% | 1%
Cc1cc(C)n(CCc2nc3c4ccccc4nc(N4CCN(c5ccccc5)CC4)n3n2)n1 | / | -6% | -4% | -9% | / | -4%
Cc1ccccc1-n1nnnc1SCC(=O)NNC(=O)c1ccc(NC(=O)CC#N)cc1 | -10% | / | / | 10% | / | /
Cc1ccc(S(=O)(=O)N2[C@H](CC(=O)c3cccs3)OC[C@@H]2C)cc1 | 6% | / | / | / | / | /
